Experimental data as given in PubChem BioAssay (NCATS).
Values joined by “and” are separate entries in the source; they are usually repeats but may differ in a detail not shown here. Equal values may be shown once. Inconclusive results are not listed. Where a structure was tested more than once in an assay, its records may differ in their call. Active and inactive are the calls of the source. Unless noted, calls follow the shape of the dose curve; as a rule, active = well fitted curve in the direction sought with a large enough effect; inconclusive = small, poorly fitted or top-dose-only effect, or another doubt; inactive = no such curve, though single readings can be large; an effect the other way counts as inactive or inconclusive.

Legend:
[1] = qHTS to identify inhibitors of the type 1 interferon - major histocompatibility complex class I in skeletal muscle: primary screen against the NCATS Pharmaceutical Collection (AID 1347407);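 also: luminescence of HiBiT knocked into endogenous HLA-B as interferon-induced MHC class I level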
How it was run: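 Cells were seeded with 4 ng/ml IFN-beta, incubated 1 h, then dosed with compounds over eight 1:5 steps up to 46 uM final. After 24 h at 37 C, HiBiT lytic reagent was added and luminescence read after 10 min lysis in the dark.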

[2] = target: Protein phosphatase 1D (Homo sapiens) (UniProt O15297); experiment: RapidFire Mass Spectrometry qHTS Assay for Modulators of WT P53-Induced Phosphatase 1 (WIP1) (AID 1347424);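 also: amount of dephosphorylated VEPPL-S-QETFS peptide product formed by WIP1; series mostly up to about 63 µM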
How it was run: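 10 nM WIP1 + cpd, 1 h RT; + 2 uM VEPPL-pS-QETFS, 5 min RT; stop 0.5% formic acid; labelled product standard 1 uM; RapidFire MS. Buffer 50 mM Tris pH 7.5, 30 mM MgCl2, 1 mM TCEP.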

[3] = target: Protein phosphatase 1D (Homo sapiens) (UniProt O15297); experiment: Rhodamine-PBP qHTS Assay for Modulators of WT P53-Induced Phosphatase 1 (WIP1) (AID 1347425)
How it was run: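 WIP1 (5 nM final) was preincubated with compound for 1 hour at room temperature. It then dephosphorylated 10 uM VEPPL-pS-QETFS peptide in Tris-HCl pH 7.5 with 30 mM MgCl2. Released Pi was detected by 10 uM Rh-PBP fluorescence (ex 525/em 598 nm) read at 1-min intervals for 11 min, as delta f1 - f0.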

[4] = Primary qHTS for inhibitors of La Crosse Virus (LACV) - induced cell death in SH-SY5Y cells (AID 1508616);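 also: top concentration of the series differs between compounds; higher means more rescue of cells from virus-induced death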
How it was run: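 Luminescent ATP readout (ATPLite 1step, 5 min room temperature) measured rescue from LACV-induced death after 6 days of infection at 0.01 MOI; normalized to infected DMSO wells and uninfected DMSO wells.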

[5] = target: Calcium and integrin-binding protein 1 (Homo sapiens) (UniProt Q99828); experiment: Primary qHTS for Identification of Calcium Integrin Binding Protein 1 (CIB1) Competitor (AID 1508620);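 also: GST tagged CIB1 binding a fluorescein labelled alphaIIb integrin peptide tracer; top concentration of the series differs between compounds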
How it was run: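 CIB1-GST (1 uM final) and compound incubated 15 min at room temperature before adding FITC-alphaIIb peptide tracer (100 nM final). Competition for binding read by fluorescence polarization (ex 480, em 540) after another 15 min at room temperature.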

[6] = Primary qHTS for small molecule stabilizers of the endoplasmic reticulum resident proteome: Secreted ER Calcium Modulated Protein (SERCaMP) assay (AID 1508630)
How it was run: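 GLuc-SERCaMP-expressing SH-SY5Y cells, pretreated 16 h with compound, are challenged with thapsigargin to empty ER calcium stores; after 4 h, coelenterazine is added directly to the medium and luminescence is imaged.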

[7] = A High-Content qHTS Against Drug Library for the Identification of Small Molecules that Inhibit DYT1 Early Onset Primary Dystonia-Associated Cell Pathology (AID 1645839; calls by dose curve; also: series mostly up to about 46 µM)
How it was run: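 In this high-content image screen, delE TorsinA mislocalization in inducible Flp-In 293 cells is scored as %pathology, with cell count serving as the counterscreen. Compound exposure lasts 48 h under tetracycline induction in reduced-serum medium.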

[8] = target: Cytochrome P450 2D6 (Homo sapiens) (UniProt P10635); experiment: Cytochrome P450 family 2 subfamily D member 6 (CYP2D6) small molecule antagonists: luciferase biochemical (cell-free) qHTS assay (AID 1645840; active = well fitted curve in the direction sought with a large enough effect in the repeat runs; an effect the other way counts as inactive or inconclusive; also: nearly all actives have a fitted effect of over 55% in size; also: potency is read from the fitted curve at half-maximal effect)
How it was run: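 P450-Glo luminescent screen: recombinant CYP2D6 enzyme–proluciferin substrate mix preincubated with compound 10 min at room temperature, then NADPH regeneration added for 1 h at room temperature. Detection reagent added for 20 min; luciferin light read as relative luminescence units.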

[9] = target: Cytochrome P450 2C9 (Homo sapiens) (UniProt P11712); experiment: Cytochrome P450 family 2 subfamily C member 9 (CYP2C9) small molecule antagonists: luciferase biochemical (cell-free) qHTS assay (AID 1645842; active = well fitted curve in the direction sought with a large enough effect in the repeat runs; an effect the other way counts as inactive or inconclusive; also: nearly all actives have a fitted effect of over 55% in size; also: potency is read from the fitted curve at half-maximal effect)
How it was run: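 Luminescence, after 20 min with luciferin detection reagent, reflected CYP2C9 turnover during a 1 h NADPH-driven reaction at 37C. Enzyme-substrate mix contained 0.4% bovine serum albumin and was preincubated with compound 10 min at room temperature.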

[10] = qHTS to identify inhibitors of the type 1 interferon - major histocompatibility complex class I in skeletal muscle: primary screen against the NCATS LOPAC collection (AID 1347405);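 also: lytic HiBiT luminescence reporting HLA-B protein level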
How it was run: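 Immortalized human C25cl48 myoblasts with HiBiT knocked into endogenous HLA-B*08:01 were stimulated with 4.0 ng/ml IFN-beta and given compounds in a 7-point, 1:4.3 titration from 46 uM final; after 24 hrs, lytic HiBiT luminescence was read.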

[11] = qHTS for inhibitors of adenylyl cyclases using a fission yeast platform: a pilot screen against the NCATS LOPAC library (AID 1347410)
How it was run: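 Growth medium went into the plates first, then compounds were pinned (final up to 57 µM), then CHP2027 yeast were added. Plates were incubated overnight (18 h) at 30C in the dark, and GFP was measured by laser scanning cytometry.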

[12] = Validation qHTS assay for inhibitors of Activation Induced Cytidine Deaminase (AID): UDG Counterscreen signal (AID 1347427)
How it was run: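 Counterscreen read of UDG activity (2 U/mL, 4/3x) in the FRET deamination format with AID (1 uM, 4/3x), DJC20/DJC23 substrates (250 nM, 4x), 4 h at room temperature. NaOH stop, fluorescence at 560 ex/665 em.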

[13] = target: Single-stranded DNA cytosine deaminase (Homo sapiens) (UniProt Q9GZX7); experiment: Validation qHTS assay for inhibitors of Activation Induced Cytidine Deaminase (AID): AID signal (AID 1347429)
How it was run: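 AID and UDG were combined and compounds added at final up to 114 uM, then DJC20/DJC23 FRET substrate was added for 4 hr at room temperature. NaOH was then added for 30 min before fluorescence was read at 540/590 nm.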

[14] = target: Calcium and integrin-binding protein 1 (Homo sapiens) (UniProt Q99828); experiment: Validation qHTS for Identification of Calcium Integrin Binding protein 1 (CIB1) Competitor (AID 1508618)
How it was run: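 Fluorescence polarization with 1 uM CIB1-GST and 100 nM FITC-alphaIIb peptide in HEPES pH 7.4, NaCl, 5 mM CaCl2, Tween20. Compounds at up to 114 uM final, preincubated with protein 15 min; read after 15 min more at RT.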

[15] = target: Calcium and integrin-binding protein 1 (Homo sapiens) (UniProt Q99828); experiment: Confirmatory qHTS for Identification of Calcium Integrin Binding Protein 1 (CIB1) Competitor (AID 1508617); also: nearly all actives have a fitted effect of over 65% in size; also: potency is read from the fitted curve at half-maximal effect
How it was run: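 FP competition: CIB1-GST (1 uM final) in 5 mM HEPES pH 7.4, 125 mM NaCl, 5 mM CaCl2, 0.01% Tween20 preincubated 15 min RT with compounds (up to 114 uM), then FITC-alphaIIb peptide (100 nM), 15 min RT; Ex 480/Em 540.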

[16] = qHTS to identify inhibitors of the type 1 interferon - major histocompatibility complex class I in skeletal muscle: primary screen against the NCATS Mechanism Interrogation Plate v5.0 (MIPE) Libary (AID 1347411); also: nearly all actives have a fitted effect of over 65% in size; also: potency is read from the fitted curve at half-maximal effect
How it was run: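 Immortalized human C25cl48 myoblasts with HiBit knocked into endogenous HLA-B*08:01 were stimulated with 4.0 ng/ml IFN-beta and exposed to compounds (11-point 1:3 titration, top 46 uM final) for 24 hrs at 37 C; HiBiT lytic luminescence measured.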

[17] = target: Cytochrome P450 3A4 (Homo sapiens) (UniProt P08684); experiment: Cytochrome P450 family 3 subfamily A member 4 (CYP3A4) small molecule antagonists: luciferase qHTS assay (AID 1645841; active = well fitted curve in the direction sought with a large enough effect in the repeat runs; an effect the other way counts as inactive or inconclusive; also: nearly all actives have a fitted effect of over 45% in size)
How it was run: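 Luminescent CYP3A4 activity readout: compounds plus enzyme-substrate mix 10 min at room temperature, reaction started with NADPH regenerating system for 1 h, stopped with detection reagent, read after 20 min. Ketoconazole served as control.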

Measured: Potency

Chain of Calcium and integrin-binding protein 1 (Homo sapiens) (Q99828 whole entry, looked up): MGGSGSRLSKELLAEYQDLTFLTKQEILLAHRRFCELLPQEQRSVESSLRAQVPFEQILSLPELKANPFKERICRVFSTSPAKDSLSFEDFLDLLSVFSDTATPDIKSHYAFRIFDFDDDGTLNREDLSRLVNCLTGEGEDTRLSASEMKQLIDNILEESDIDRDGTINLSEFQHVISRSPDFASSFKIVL
Chain of Cytochrome P450 2C9 (Homo sapiens) (P11712 whole entry, looked up): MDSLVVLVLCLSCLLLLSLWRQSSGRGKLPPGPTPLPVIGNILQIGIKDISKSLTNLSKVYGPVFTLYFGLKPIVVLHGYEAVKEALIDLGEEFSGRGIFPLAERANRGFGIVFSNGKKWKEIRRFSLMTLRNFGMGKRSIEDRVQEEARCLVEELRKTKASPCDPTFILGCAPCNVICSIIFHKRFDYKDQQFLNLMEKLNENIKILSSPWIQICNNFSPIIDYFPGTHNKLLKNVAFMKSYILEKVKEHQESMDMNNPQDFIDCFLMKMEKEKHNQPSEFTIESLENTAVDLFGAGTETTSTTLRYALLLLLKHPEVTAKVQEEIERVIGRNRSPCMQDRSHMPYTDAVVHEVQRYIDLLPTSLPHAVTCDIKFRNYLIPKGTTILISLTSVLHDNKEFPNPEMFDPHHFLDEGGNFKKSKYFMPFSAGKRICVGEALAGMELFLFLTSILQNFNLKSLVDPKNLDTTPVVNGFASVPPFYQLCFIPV
Chain of Cytochrome P450 2D6 (Homo sapiens) (P10635 whole entry, looked up): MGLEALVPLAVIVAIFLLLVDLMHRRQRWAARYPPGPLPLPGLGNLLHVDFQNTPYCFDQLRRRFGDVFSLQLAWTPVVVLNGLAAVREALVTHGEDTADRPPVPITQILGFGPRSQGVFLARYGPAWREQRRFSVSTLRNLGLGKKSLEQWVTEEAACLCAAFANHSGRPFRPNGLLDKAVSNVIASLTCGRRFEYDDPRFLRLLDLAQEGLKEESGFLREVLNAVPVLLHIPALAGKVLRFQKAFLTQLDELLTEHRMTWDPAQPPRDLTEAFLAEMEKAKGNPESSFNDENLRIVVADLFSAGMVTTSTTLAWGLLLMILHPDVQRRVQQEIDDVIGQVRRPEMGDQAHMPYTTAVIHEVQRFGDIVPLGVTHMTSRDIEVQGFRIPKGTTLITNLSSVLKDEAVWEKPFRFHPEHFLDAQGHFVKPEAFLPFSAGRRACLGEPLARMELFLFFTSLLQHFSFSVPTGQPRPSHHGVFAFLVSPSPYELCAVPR
Chain of Single-stranded DNA cytosine deaminase (Homo sapiens) (Q9GZX7 whole entry, looked up): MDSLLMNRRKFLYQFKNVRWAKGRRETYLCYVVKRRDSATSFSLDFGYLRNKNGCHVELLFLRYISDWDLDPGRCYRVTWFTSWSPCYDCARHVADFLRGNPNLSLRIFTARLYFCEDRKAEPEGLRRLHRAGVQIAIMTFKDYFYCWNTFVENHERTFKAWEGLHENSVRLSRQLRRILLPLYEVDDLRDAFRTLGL
Chain of Protein phosphatase 1D (Homo sapiens) (O15297 whole entry, looked up): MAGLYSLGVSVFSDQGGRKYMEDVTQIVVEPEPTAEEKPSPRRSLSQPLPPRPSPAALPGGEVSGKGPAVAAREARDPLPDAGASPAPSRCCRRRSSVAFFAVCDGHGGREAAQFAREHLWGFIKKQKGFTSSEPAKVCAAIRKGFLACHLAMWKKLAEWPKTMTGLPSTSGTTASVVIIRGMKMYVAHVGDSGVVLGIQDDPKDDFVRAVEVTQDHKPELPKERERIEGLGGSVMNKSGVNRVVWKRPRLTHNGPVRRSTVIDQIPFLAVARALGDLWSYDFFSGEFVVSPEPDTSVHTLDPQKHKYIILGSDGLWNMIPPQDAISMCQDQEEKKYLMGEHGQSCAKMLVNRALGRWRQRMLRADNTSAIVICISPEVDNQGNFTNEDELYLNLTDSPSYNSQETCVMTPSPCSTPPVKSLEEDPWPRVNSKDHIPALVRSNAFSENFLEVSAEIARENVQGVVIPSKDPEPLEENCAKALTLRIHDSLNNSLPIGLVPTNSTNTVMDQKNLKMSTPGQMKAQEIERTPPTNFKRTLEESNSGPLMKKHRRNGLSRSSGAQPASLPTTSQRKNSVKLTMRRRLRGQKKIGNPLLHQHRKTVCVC
Chain of Cytochrome P450 3A4 (Homo sapiens) (P08684 whole entry, looked up): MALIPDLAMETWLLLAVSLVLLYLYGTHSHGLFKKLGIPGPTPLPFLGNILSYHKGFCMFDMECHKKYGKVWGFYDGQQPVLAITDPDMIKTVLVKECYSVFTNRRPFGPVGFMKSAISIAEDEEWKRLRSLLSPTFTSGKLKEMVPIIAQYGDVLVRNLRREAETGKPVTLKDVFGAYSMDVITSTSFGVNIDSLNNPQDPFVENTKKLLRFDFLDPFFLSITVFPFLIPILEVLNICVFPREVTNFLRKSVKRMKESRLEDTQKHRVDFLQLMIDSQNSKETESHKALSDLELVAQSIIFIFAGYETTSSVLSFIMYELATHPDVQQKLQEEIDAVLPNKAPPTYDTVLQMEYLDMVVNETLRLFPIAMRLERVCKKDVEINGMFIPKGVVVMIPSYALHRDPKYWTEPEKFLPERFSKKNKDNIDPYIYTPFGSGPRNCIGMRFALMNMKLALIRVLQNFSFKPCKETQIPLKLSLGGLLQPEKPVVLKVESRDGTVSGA

OC[C@@H](O)[C@H](O)[C@H](O)[C@@H](O)CO
inactive: [1] | [2] | [3] | [4] | [5] | [6] | [7] | [8] | [9]

CC(=O)N[C@@H](CS)C(=O)O
not listed: [15] | [16] | [17]
inactive: all other assays above

CC[C@]1(O)C[C@@H]2CN(CCc3c([nH]c4ccccc34)[C@@](C(=O)OC)(c3cc4c(cc3OC)N(C)[C@H]3[C@@](O)(C(=O)OC)[C@H](OC(C)=O)[C@]5(CC)C=CCN6CC[C@]43[C@@H]65)C2)C1
inactive: [1] | [2] | [3] | [4] | [5] | [6] | [7] | [9]

O=C(O)CCc1nc(-c2ccccc2)c(-c2ccccc2)o1
not listed: [6] | [14] | [15] | [16] | [17]
inactive: all other assays above

O=C(O)Cc1cccc2ccccc12
inactive: [1] | [2] | [3] | [4] | [5] | [7] | [8] | [9]

Cc1cccc(C)c1OCC(C)N (stereo unspecified)
active: [8] 13.8 µM and 21.3 µM
not listed: [5] | [14] | [15] | [16] | [17]
inactive: all other assays above

COC[C@@H](c1ccc(C(F)(F)F)cc1)N1CCN(C2(C)CCN(C(=O)c3c(C)ncnc3C)CC2)C[C@H]1C
inactive: [1] | [2] | [3] | [4] | [5] | [6] | [9]

O=C(O)c1cc(-c2ccccc2)nc2ccccc12
inactive: [1] | [2] | [3] | [4] | [7] | [8]
27 µM (active) and inactive: [9]

C=C1C(=O)[C@@]23C(CC[C@@H]1[C@H]2O)[C@@]12CO[C@]3(O)[C@@H](O)[C@@H]1C(C)(C)CC[C@@H]2O (stereo partly specified)
active: [15] 25.1 µM

O=C(O)c1c(Cl)c(Cl)c(Cl)c(Cl)c1-c1c2cc(I)c(=O)c(I)c-2oc2c(I)c(O)c(I)cc12
inactive: [15]

c1ccc2c(Cc3c[nH]c4ccccc34)c[nH]c2c1
inactive: [16] | [5] | [6]

C=C1C(=O)OC(CCCCCCCC)C1C(=O)O (stereo unspecified)
inactive: [5] | [6]
active: [16] 18.6 µM

C[C@]12CCC3c4ccc(O)cc4CCC3C1CCC2=O (stereo partly specified)
inactive: [16] | [5] | [6]

CCCCCCCCCCCC1=C(O)C(=O)C=C(O)C1=O
inactive: [16] | [5] | [6] | [8] | [17]

O=C(NOCC(O)CO)c1cc(Br)c(F)c(F)c1Nc1ccc(I)cc1F (stereo unspecified)
inactive: [16] | [5] | [6]

CCCCCNC(=O)N1CCC(CN(Cc2ccc(Cl)cc2)Cc2ccc([N+](=O)[O-])s2)C1 (stereo unspecified)
active: [8] 2.39 µM | [9] 2.68 µM
inactive: [16] | [5] | [6]
